High-throughput results from PubChem BioAssay.
Tau fluor counter = Counterscreen qHTS for Inhibitors of Tau Fibril Formation, Fluorescence Polarization | 0.93% of 280,000 active | AID 1463, 2008 | Potency, µM (series often up to 57.7 µM), inactives show top-dose activity change, negative = decrease | tau K18 P301L Alexa594 fluorescence, heparin fibrillization; further: potency means the concentration at half of the fitted maximal effect; nearly all actives have a fitted effect of over 55% in size
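Human tau K18 P301L (15 uM unlabeled, 0.24 uM Alexa 594-labeled) in 100 mM sodium acetate pH 7 with 20 uM heparin, 6 hr at 37 C. ThT 30 uM added, 1 hr ambient; Alexa 594 FP and total fluorescence read at 555/632 nm.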
TRb-SRC2 inh = qHTS for Inhibitors of the Interaction of Thyroid Hormone Receptor and Steroid Receptor Coregulator 2. Potency, µM (doses to about 106 µM), inactives show at the highest dose activity change, negative = inhibition, most hits filed as inhibitors. Thyroid hormone receptor beta (Homo sapiens), P10828. AID 1469, 2008. TRbeta-SRC2 peptide binding, fluorescence polarization; receptor liganded with 1 µM T3. 0.065% of 280,000 active;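 further: potency means the concentration at half of the fitted maximal effect; plate controls were bound peptide for no effect and peptide without receptor for full effect; nearly all actives have a fitted effect of over 50% in size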
Target sequence (P10828 whole entry, looked up): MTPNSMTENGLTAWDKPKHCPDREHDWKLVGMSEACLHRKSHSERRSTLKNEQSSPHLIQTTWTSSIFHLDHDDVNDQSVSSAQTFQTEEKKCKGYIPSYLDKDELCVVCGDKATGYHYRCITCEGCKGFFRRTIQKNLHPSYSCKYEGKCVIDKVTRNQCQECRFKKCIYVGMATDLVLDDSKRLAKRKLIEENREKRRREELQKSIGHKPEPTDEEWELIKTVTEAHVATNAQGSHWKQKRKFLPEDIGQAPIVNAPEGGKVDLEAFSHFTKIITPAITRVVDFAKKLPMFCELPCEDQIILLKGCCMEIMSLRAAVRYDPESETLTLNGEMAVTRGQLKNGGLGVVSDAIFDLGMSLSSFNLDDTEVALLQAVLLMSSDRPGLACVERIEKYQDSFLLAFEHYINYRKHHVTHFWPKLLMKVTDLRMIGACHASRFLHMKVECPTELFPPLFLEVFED
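Assay buffer: 20 mM Tris-HCl, 100 mM NaCl, 10% glycerol, 1 mM EDTA, 0.01% NP-40, 1 mM DTT, 1 uM T3, 5% DMSO; TRb LBD 0.6 uM, Texas Red SRC2 20 nM; FP after 5 hr.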
Tau fibril FP = qHTS for Inhibitors of Tau Fibril Formation, Fluorescence Polarization. Microtubule-associated protein tau (Homo sapiens), P10636. K18 P301L tau heparin fibrillization, Alexa594 FP, 6 h. Potency, µM (titrated, usually from 57.7 µM), for inactives: at the top dose activity, negative = inhibition, actives largely listed as inhibitors. 0.39% of 280,000 active. AID 1468, 2008; further: potency means the concentration at half of the fitted maximal effect; nearly all actives have a fitted effect of over 55% in size
Target sequence (P10636 561-689 P618L limits assumed): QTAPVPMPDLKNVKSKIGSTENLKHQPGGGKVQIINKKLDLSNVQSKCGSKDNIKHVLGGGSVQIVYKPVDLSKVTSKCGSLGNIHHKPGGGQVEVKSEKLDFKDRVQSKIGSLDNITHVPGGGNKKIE
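FP of Alexa 594-tau after heparin (20 uM) induction. Substrate: human K18 P301L, 15 uM unlabeled, 0.24 uM labeled. Buffer 100 mM sodium acetate pH 7. 6 hr, 37 C.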
Tau ThT inhib = qHTS for Inhibitors of Tau Fibril Formation, Thioflavin T Binding; Microtubule-associated protein tau (Homo sapiens), P10636; recombinant tau K18 P301L, heparin-induced fibrillization, ThT fluorescence; Potency, µM (series often up to 57.4 µM), inactives show at the highest dose activity, negative = inhibition, actives largely listed as inhibitors; 2.1% of 270,000 active; AID 1460, 2008; further: potency means the concentration at half of the fitted maximal effect; nearly all actives have a fitted effect of over 55% in size
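ThT emission at 510 nm, taken 1 hr after adding 30 uM dye, quantifies aggregates formed when 20 uM heparin acts on human tau K18 P301L for 6 hr at 37 C.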
TexasRed fluor = Total Fluorescence Counterscreen for Inhibitors of the Interaction of Thyroid Hormone Receptor and Steroid Receptor Coregulator 2 | TRb/SRC2 Texas Red total fluorescence interference | Potency, µM (series often up to 106 µM), for inactives: top-dose fluorescence change, negative = quenching | 0.29% of 280,000 active | AID 1479, 2009; active means well fitted curve in either direction with a large enough effect; inconclusive means small, poorly fitted or top-dose-only effect; further: potency means the concentration at half of the fitted maximal effect
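Flags fluorescent or light-absorbing compounds by total fluorescence, S + 2P, at 555 nm excitation and 632 nm emission. Mixture: 20 nM Texas Red SRC2 peptide, 0.6 uM human TRb LBD, 1 uM T3, 5% DMSO; compound exposure 5 h at ambient temperature.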
PNC assembly inh = High Content Assay for Compounds that inhibit the Assembly of the Perinucleolar Compartment | PC3M PTB-GFP, PNC prevalence imaging, 16 h; stronger effect = lower value | activity change (PNC), negative = inhibition, % at 10 µM | 3.1% of 140,000 active;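 active means readout at or below -70, meaning at least 70% loss of cells showing the perinucleolar compartment, a nuclear body marking cancer cells; inconclusive means readout between -30 and a set limit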;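 further: plate controls were DMSO wells for no effect and camptothecin positive control wells for full effect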
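PC3M cells stably expressing PTB-GFP, 750–1000 cells/well, treated 16 h at 37 °C with compound (23 nl of library stock), in duplicate. After paraformaldehyde fixation and Hoechst stain, imaged at 20x; PNC prevalence scored by image analysis.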
The depositor's hits bear a star; ? = inconclusive; / = not tested or not shown; [ ] = another dose, or the depositor's remark. An excerpt weighted towards active compounds, which were near 4.6% of everything screened. Unless noted, the call rests on the fitted dose curve; in most records, active means well fitted curve in the direction sought with a large enough effect; inconclusive means small, poorly fitted or top-dose-only effect, or another doubt; inactive means no such curve, though single readings can be large; an effect the other way counts as inactive or inconclusive. Unless noted, on the % scale 0 is the no-effect control and ±100 the full control effect.

SMILES	Tau fluor counter	TRb-SRC2 inh	Tau fibril FP	Tau ThT inhib	TexasRed fluor	PNC assembly inh
COCCn1c(Cc2ccccc2)nnc1SCC(=O)Nc1cc(C)on1	-8%	2%	-3%	-11%	2%	16
COC(=O)C(=O)/C=C(\O)c1ccc(C)cc1	?	2%	?	22µM*	-6%	2
O=[N+]([O-])c1ccc(/C=N\N2CCN(c3ccc(Cl)cc3)CC2)cc1	-16%	-1%	3%	2.2µM*	-4%	?
Nc1ncnc(Sc2ccc(Cl)cc2)c1[N+](=O)[O-]	-20%	3%	-4%	-12%	-3%	-103*
Cc1ccc(-c2[nH]ncc2/C=N/n2c(COc3ccccc3)nc3ccccc3c2=O)cc1	0%	-5%	2%	9%	3%	?
Nn1c(Nc2ccccc2)nc2sc3c(c2c1=O)CCC3	28µM*[quencher]	-3%	2%	20µM*	1%	7
CCN(CC)c1ccc(NC(=O)c2ccccc2Br)cc1S(=O)(=O)Nc1ccccc1OC	-28%	3%	?	25µM*	-2%	-13
Cc1ccc(-n2c(C)cc(/C=N/Nc3ccc([N+](=O)[O-])cn3)c2C)cc1	?	-1%	6%	2µM*	1%	14
NC(=O)c1c(NC(NC(=O)c2ccco2)C(=O)c2ccc(Cl)cc2)sc2c1CCCC2 (stereo not drawn)	?	-17%	-9%	25µM*	-3%	-10
CCc1cccc(C)c1Nc1c(-c2cccc(O)c2)nc2nc(C)cc(C)n12	-28%	-2%	13%	?	-2%	/
O=C(O)C(Cc1ccccc1)N1C(=O)/C(=C/c2cccc3ccccc23)SC1=S (stereo not drawn)	-16%	11%	-6%	20µM*	-4%	45
COc1ccc(NC(=O)c2cccnc2Cl)c(S(=O)(=O)N2CCOCC2)c1	-8%	0%	-8%	-4%	-4%	31
Cc1nc(CS(=O)(=O)c2ccccc2)cc(Sc2ccc(Cl)cc2)n1	-18%	-3%	0%	-23%	-4%	-10
CC(=O)C1=C(c2cccc([N+](=O)[O-])c2)N(C(C)=O)n2c(C)nnc2S1	-29%	-5%	?	3.5µM*	-7%	/
COc1ccc(OC)c(N2Cc3cc(C)c(C)cc3C2)c1	-22%	-25%	-8%	?	1%	22
COc1ccc(Br)cc1C(=O)Nc1ccc2oc(-c3cccnc3)nc2c1	-9%	12%	-4%	-23%	-3%	/
Cc1cc(/C=C\c2ccc3cc(N(C)C)ccc3[n+]2C)c(C)n1-c1ccccc1	/	?	/	/	14µM*[fluorescent]	/
Cc1ccc2c(c1)C(C)(C)[C@]1(C)NC(=O)CCN21	5%	11%	3%	13%	21%	58
O=C(O)c1cc(N/N=C/C(Cl)=C/c2ccccc2)ccc1Cl	-29%	-4%	-4%	14µM*	-3%	/
Cc1ccc(C(=O)NN2C(=O)/C(=C/c3cccn3C)SC2=S)cc1	?	-1%	0%	5µM*	0%	?
Cc1cccc(C)c1NC(=O)c1c(C)oc2c1C1=NCCN1C=N2	-10%	-5%	?	3%	-1%	/
COC(=O)Cn1cc(C(=O)C(F)(F)F)c2ccccc21	-14%	0%	1%	-10%	1%	/
COC(=O)c1c(N)sc(C(=O)N2CCOCC2)c1C	-3%	5%	-1%	-6%	-4%	?
O=c1cc(CSc2nnnn2-c2ccc(O)cc2)nc2sccn12	3%	-6%	2%	7%	-3%	/
O=[N+]([O-])c1c(Nc2ccccn2)cc(Cl)c2nonc12	?	5%	?	/	3%	/
SMILES	Tau fluor counter	TRb-SRC2 inh	Tau fibril FP	Tau ThT inhib	TexasRed fluor	PNC assembly inh
O=C(NCc1ccco1)c1cccc(Nc2nc3ccc(Br)cc3[nH]2)c1	10µM*[quencher]	14%	?	28µM*	-1%	-6
Cc1ccc(Cn2c3ccccc3c3cn[nH]c(=O)c32)cc1	0%	-21%	-1%	-4%	2%	-108*
CSc1ncc(C(=O)Nc2cccc(C)c2C)c(-c2ccccc2)n1	-22%	1%	-9%	?	1%	/
COc1cc(Cc2ccc(N)c(OC)c2)ccc1N	-15%	-3%	0%	-14%	1%	-113*
CC(=O)Nc1cccc(NC(=O)CSc2nccn2Cc2ccco2)c1	-7%	1%	1%	0%	-8%	/
Cc1ccc(Nc2cc(C)c3c(O)cccc3n2)cc1C	14µM*[quencher]	-7%	?	/	-1%	/
Cc1cc(-c2ccc(C)c(S(=O)(=O)N(C(C)C)C3CCCCC3)c2)on1	-24%	-6%	0%	-6%	-1%	/
COC(=O)c1c(-c2cccs2)csc1NC(=O)COc1ccc(C)cc1	-27%	-26%	-4%	?	?	/
O=C(COc1ccc(S(=O)(=O)N2CCCC2)cc1Cl)NCc1ccc2c(c1)OCO2	-16%	7%	12%	-11%	-8%	-107*
CCN(c1ccccc1)S(=O)(=O)c1ccc2[nH]cc(C(=O)NC3CCCCC3)c(=O)c2c1	?	-9%	3.5µM*	?	-4%	/
Cc1nccc(-c2cccc(N/N=C(\C#N)C(=O)c3ccccc3)c2)n1	?	5%	3%	8.9µM*	-8%	/
CN1C(=O)C(Cl)(Cl)C(=O)c2ccccc21	-20%	-3%	7.1µM*	4µM*	-3%	28
CN(C)c1ccc(C(=S)Nc2ccccc2)cc1	-23%	2%	1%	?	-1%	35
Cc1nc2sccn2c(=O)c1CCN1CCC(=C(c2ccc(F)cc2)c2ccc(F)cc2)CC1	?	2%	-17%	?	0%	-115*
CCOc1cccc2cc(-c3nnc(NCc4ccco4)s3)c(=O)oc12	-27%	-2%	?	?	-4%	34
CCN(CC)S(=O)(=O)c1ccc(N2CCCC2)c(NC(=O)Cc2ccc(OC)cc2)c1	-13%	4%	5%	-7%	-1%	/
